The nature of assay [1]: AP1 Signaling Pathway (AID 357).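 Further: ME-180 reporter cells stimulated with EGF at its EC50 level; on the % scale 0 is the no-effect control and ±100 the full control effect.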 Conditions: ME-180 AP-1-bla reporter, EGF-induced, beta-lactamase ratio, 5 h. In a few lines:
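Titration-series screen for positive or negative modulators of EC50 EGF-induced signaling in ME-180 cells carrying an AP-1-driven beta-lactamase reporter. After 5 hours at 37 degrees Celsius, CCF4 460nm/530nm emission ratio gave %Activity; AC50 values derived.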

Assay [2] has as its target Cytochrome P450 1A2 (Homo sapiens) (UniProt P05177). Nature of the assay: p450-cyp1a2 (AID 410; calls by dose curve; further: potency means the concentration at half of the fitted maximal effect;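 on activity change, negative = inhibition: -100% = full effect of reference inhibitor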). As to conditions: recombinant CYP1A2, luciferin-ME demethylation, luminescence; series mostly up to 57 µM. In a few lines: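 Luminescent readout of luciferin formed from Luciferin-ME by human CYP1A2; data normalized against complete inhibition by 57 uM furafylline. Enzyme 20nM, substrate 100uM at Km, 100mM KPO4 buffer, 60 min reaction at room temperature.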

The target of assay [3] is Glucocorticoid receptor (Homo sapiens) (UniProt P04150). The assay is described as follows: GR-GFP Redistribution (AID 450;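 active means compounds whose dose series gives a full or clear partial fitted curve of increased nuclear translocation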; further: potency means the concentration at half of the fitted maximal effect). Conditions: U2OS GR-GFP nuclear translocation, laser cytometry, 2 h.
Assay [4] has the same target. The assay is described as follows: GR-EFC Redistribution (AID 451; calls by dose curve; further: potency means the concentration at half of the fitted maximal effect). As to conditions: CHO-K1 GR-EFC translocation, beta-gal luminescence, 2 h. The gist of the method:
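CHO-K1 cells stably expressing nuclear-localized β-gal enzyme acceptor and GR fused C-terminally to the enzyme donor fragment; ligand-driven nuclear translocation restores β-gal by complementation. Compounds titrated up to 46 uM final, 2 h at 37 °C; luminescence read.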

Assay [5] deals with Mitogen-activated protein kinase 10 (Mus musculus) (UniProt Q61831). Nature of the assay: JNK3 AlphaScreen Assay (AID 530).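 Further: kinase came from lysate of stimulated human HepG2 cells; signal reports phosphorylation of biotinylated GST-cJun 1-79 at Ser73 with 10 µM ATP; on the % scale 0 is the no-effect control and ±100 the full control effect.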 Conditions: JNK3 lysate, c-Jun phosphorylation; series mostly up to 57.1 µM. In a few lines: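 Inhibitors reduce antibody binding to phosphorylated biotin-cJun, lowering AlphaScreen luminescence. Lysates from HepG2 cells pre-activated by IL-1beta plus TNF-alpha supplied JNK3; compounds were titrated.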

Assay [6] in a line: NFAT Signaling Pathway (AID 444).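 Further: carbachol stimulus at about its EC50 of 1 µM final; on the % scale 0 is the no-effect control and ±100 the full control effect.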 Conditions: Jurkat NFAT-bla M1, carbachol, beta-lactamase ratio, 5 h. In a few lines:
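Jurkat cells carrying an NFAT-driven β-lactamase reporter and co-transfected muscarinic M1 receptor were treated with compound plus carbachol (1 uM final, an EC50 level) for 5 h at 37 °C. CCF4 loading followed for 1 h at RT; 460/530 nm ratio gave %activity.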

A short description of assay [7]: Stat Signaling Pathway (AID 446).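 Further: ME-180 cervical cancer cells given 40 pM IL-6 alongside compound; SIE-controlled beta-lactamase reporter measured as 460/530 nm FRET emission ratio; on the % scale 0 is the no-effect control and ±100 the full control effect.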 Conditions: ME-180 SIE beta-lactamase reporter, IL-6 stimulated, 5 h. In a few lines:
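Reporter line: ME-180 cervical carcinoma, SIE-beta-lactamase. Treatment: compound with 40 pM IL-6, 5 hrs, 37 C, in low-serum OPTI-MEM with 10 mM HEPES pH 7.3. Detection: 460/530 nm fluorescence.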

The structures appear in SMILES notation. Where “and” joins values, the source holds several entries; their conditions need not be identical. Equal entries are not always repeated. A number with no mark means an inactive call. Records with an inconclusive call do not appear. Calls of active or inactive are those of the source. Unless noted, the call rests on the fitted dose curve; in most records, active means well fitted curve in either direction with a large enough effect (not every such curve was filed as active); inconclusive means small, poorly fitted or top-dose-only effect, or another doubt; inactive means flat fitted curve, though single readings scatter.

Cytochrome P450 1A2 (Homo sapiens), sequence (P05177 whole entry, looked up): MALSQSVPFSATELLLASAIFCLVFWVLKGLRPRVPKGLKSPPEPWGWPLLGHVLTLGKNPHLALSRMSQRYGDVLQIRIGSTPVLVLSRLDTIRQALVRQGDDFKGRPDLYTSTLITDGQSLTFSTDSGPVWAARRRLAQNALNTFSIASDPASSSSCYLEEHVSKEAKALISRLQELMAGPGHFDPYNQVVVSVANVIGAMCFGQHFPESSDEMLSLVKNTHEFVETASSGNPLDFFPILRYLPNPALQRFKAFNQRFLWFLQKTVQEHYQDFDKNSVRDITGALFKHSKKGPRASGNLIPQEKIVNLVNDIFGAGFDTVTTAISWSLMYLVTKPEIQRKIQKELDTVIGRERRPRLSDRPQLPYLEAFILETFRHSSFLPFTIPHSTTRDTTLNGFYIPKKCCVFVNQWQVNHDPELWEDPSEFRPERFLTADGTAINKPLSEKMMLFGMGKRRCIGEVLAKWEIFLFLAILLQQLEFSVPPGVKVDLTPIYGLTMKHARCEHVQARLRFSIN
Glucocorticoid receptor (Homo sapiens), sequence (P04150 whole entry, looked up): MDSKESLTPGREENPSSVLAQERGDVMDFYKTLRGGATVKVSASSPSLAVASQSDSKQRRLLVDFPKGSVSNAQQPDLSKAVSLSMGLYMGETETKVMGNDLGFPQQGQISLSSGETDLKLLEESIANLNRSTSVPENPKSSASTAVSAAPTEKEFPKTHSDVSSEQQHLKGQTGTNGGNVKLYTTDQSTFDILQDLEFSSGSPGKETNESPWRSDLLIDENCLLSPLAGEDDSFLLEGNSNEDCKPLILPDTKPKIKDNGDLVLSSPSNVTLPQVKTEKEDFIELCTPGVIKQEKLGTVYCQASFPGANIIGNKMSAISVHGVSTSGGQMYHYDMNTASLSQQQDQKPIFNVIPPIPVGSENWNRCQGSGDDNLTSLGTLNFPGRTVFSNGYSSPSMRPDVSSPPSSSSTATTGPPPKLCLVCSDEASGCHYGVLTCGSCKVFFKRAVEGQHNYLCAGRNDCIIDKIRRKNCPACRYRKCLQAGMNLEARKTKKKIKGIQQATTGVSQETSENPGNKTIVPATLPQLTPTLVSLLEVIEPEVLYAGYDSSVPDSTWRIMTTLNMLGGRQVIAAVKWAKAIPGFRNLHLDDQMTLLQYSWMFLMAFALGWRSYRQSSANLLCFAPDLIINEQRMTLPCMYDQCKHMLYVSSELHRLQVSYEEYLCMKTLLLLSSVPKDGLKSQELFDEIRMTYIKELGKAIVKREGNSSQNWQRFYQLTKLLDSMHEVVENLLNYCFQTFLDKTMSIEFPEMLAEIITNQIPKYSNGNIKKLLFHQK

Consider `CC(C)Oc1cccnc1N(C)C1CCN(Cc2ccccc2)CC1`, for which the activity change, negative = inhibition in assay [1] (at 38 µM (top of the series)) is 2.27%. Besides, the Potency result in assay [2] is “inactive”. For the same compound, the Potency in assay [3] and in assay [4] was over 46 µM in each case. The outcome in assay [5] was inactive.
For `NCc1cc(=O)[nH]o1`, the results for the activity change, negative = inhibition in assay [1] (at 38 µM (top of the series)) and in assay [6] (at 38 µM (top of the series)) were 1.2% and 7.89%, respectively. For the same compound, the Potency entry in assay [2] is “inactive”. Besides, the activity, negative = inhibition in assay [7] (at 38 µM (top of the series)) was -1.4%. Moreover, the Potency in assay [3] and in assay [4] was over 46 µM each time. Moreover, the outcome in assay [5] was inactive.
Regarding `Cc1nccc2c1[nH]c1ccccc12`, the activity change, negative = inhibition in assay [1] (at 17.2 µM (top of the series)) is -6.36%; in assay [1] (at 38 µM (top of the series)), -14.9%; in assay [6] (at 17.2 µM (top of the series)), -12.1%; in assay [6] (at 38 µM (top of the series)), -12.6%. In addition, the Potency in assay [2] is 3.98 µM (active) and 1.26 µM (active) and 631 nM (active); in assay [3], > 46 µM and > 20.6 µM; in assay [4] it was > 46 µM and > 20.6 µM. Further, the activity, negative = inhibition in assay [7] (at 17.2 µM (top of the series)) was 1.58%; in assay [7] (at 38 µM (top of the series)), 11%. Besides, the call in assay [5] was inactive.
Consider `Cn1cnc(CCN)c1`, for which the results for the activity change, negative = inhibition in assay [1] (at 38 µM (top of the series)) and in assay [6] (at 38 µM (top of the series)) were 7.44% and 6.43%, respectively. Further, the Potency entry in assay [2] is “inactive”. Besides, the activity, negative = inhibition in assay [7] (at 38 µM (top of the series)) is 0.0099%. For the same compound, the Potency in assay [3] and in assay [4] was over 46 µM in each case. Moreover, in assay [5], the outcome was inactive.
Take `c1ccc2sc(C3(N4CCCCC4)CCCCC3)cc2c1`: in assay [1] (at 38 µM (top of the series)), the activity change, negative = inhibition is -1.54%. In addition, the Potency entry in assay [2] is “inactive”. The activity, negative = inhibition in assay [7] (at 38 µM (top of the series)) was -24.8%. In addition, the Potency in assay [3] and in assay [4] was over 46 µM throughout. Further, in assay [5], the result was inactive.
On to `CN[C@@H]1C[C@@H](c2ccc(Cl)c(Cl)c2)c2ccccc21`, for which the activity change, negative = inhibition in assay [1] (at 38 µM (top of the series)) was 23.3%; in assay [6] (at 38 µM (top of the series)) it was -14.3%. The Potency in assay [3] and in assay [4] was over 46 µM in each case. For the same compound, the call in assay [5] was inactive.
`Clc1cnc(Oc2ccc(Oc3ncc(Cl)cc3Cl)cc2)c(Cl)c1`: the activity change, negative = inhibition in assay [1] (at 38 µM (top of the series)) is 8.39%. For the same compound, in assay [2], the Potency result is “inactive”. In addition, the activity, negative = inhibition in assay [7] (at 38 µM (top of the series)) was 1.75%. Moreover, the Potency in assay [3] and in assay [4] was over 46 µM in each case. Further, the compound was classed as inactive in assay [5].
On to `CC(=O)NCCc1c[nH]c2ccccc12`, for which the activity change, negative = inhibition in assay [1] (at 38 µM (top of the series)) was 3.76%; in assay [6] (at 38 µM (top of the series)), 5.76%. In addition, the Potency is 15.8 µM (active) in assay [2], over 46 µM in assay [3] and over 46 µM in assay [4]. In addition, the outcome in assay [5] was inactive.
